For 40 molecules, growth results are on record in PubChem BioAssay (NCI).

Where “and” joins values, the source holds several entries; their conditions need not be identical. Identical values can stand only once. Compounds without any hit were thinned out: in the full panel of roughly 83,000, 20% have a hit.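 A percent growth of 40 corresponds to 60% growth inhibition; 0 means no net growth; -100 means all cells died. Active threshold: below 10.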 Calls of active or inactive are those of the source. Where a SMILES comes first, the peptide text is derived from it.

For the experiment, the system named is NCI-H460 lung. Briefly: NCI-60 one-dose screen, 48 h (100 = growth as untreated, 0 = no growth, -100 = all killed). The settings on record: 10 µM unless noted. On the procedure: Growth inhibition of the NCI-H460 human Non-Small Cell Lung tumor cell line is measured as a screen for anti-cancer activity. Cells are grown in 96 well plates and exposed to the test compound for 48 hours. Compounds are tested at a single concentration, which is 10^-5 M for most compounds. The reported endpoint is percent growth (GI% or GIPRCNT), where numbers from 0 - 100% represent growth inhibition, and numbers from -100% - 0 represent cell death. For example, a value of 40 represents 60% growth inhibition. A value of 0 means no net growth occurred over the course of the experiment. A value of -40 indicates 40% of cells at the beginning of the experiment died by the end of the experiment. A value of -100 means all cells are dead at the end of the experiment.
NCI-60 Human Tumor Cell Lines Screen was performed using the standard one-dose NCI protocol, which is described in more detail at https://dtp.cancer.gov/discovery_development/nci-60/default.htm.
Compounds with GIPRCNT values below 10 were considered active. Activity score was based on GIPRCNT using the following formula: […]
Score is 0 for GIPRCNT values of 100 or above, 50 for GIPRCNT values of 0, and 100 for GIPRCNT values of -100.
As to `CN(C)CC1CCCCCC(CN(C)C)C1=O` (stereo not given), the growth is 106% (inactive).
Under `O=CN1CCCCC1` stands 112% (inactive).
With `CCCCCCCCCCCCCCCc1ccc(N)c(OC2OC(CO)C(O)C(O)C2O)c1` (stereo not given), the growth is 102% (inactive).
`Cc1cc(-c2ccc(N=Nc3ccc4c(S(=O)(=O)O)cc(S(=O)(=O)O)c(N)c4c3O)c(C)c2)ccc1N=Nc1ccc2c(S(=O)(=O)O)cc(S(=O)(=O)O)c(N)c2c1O`: the growth is 111% (inactive).
Consider `O=c1[nH]cnc2c1ncn2C1OC(CO)C(O)C1O` (stereo not given), for which the growth was 109% (inactive) and 122% (inactive) and 106% (inactive).
Regarding `O=C(CO)C(O)C(O)C(O)C(O)CO` (stereo not given), the growth is 109% (inactive) and 108% (inactive).
As to `Brc1ccc(SSc2ccc(Br)cc2)cc1`, the growth is 68.1% (inactive).
For the molecule `CC(C)(O)C(=O)O`, the growth was 103% (inactive).
Then `OCCN1CCCCCCC1`, with 106% (inactive); and `CC(C)C(C)(C)c1ccc(O)cc1`, with 104% (inactive).
Regarding `Oc1ccc(Cc2ccccc2Cl)c(O)c1`, the growth is 101% (inactive).
For `CC(=O)Nc1ccc(S(N)(=O)=O)cc1`, the growth was 102% (inactive) and 105% (inactive).
`Cc1cc(-c2cc(C)c(O)c(C)c2)cc(C)c1O`: the growth was 102% (inactive).
Take `CCCCNc1ccc(Nc2ccccc2)cc1`: the growth is 76.7% (inactive).
Then `NC(Cc1c[nH]c2ccccc12)C(=O)O` (stereo not given), with 105% (inactive) and 101% (inactive); and `CCN(CCNS(C)(=O)=O)c1ccc(N)c(C)c1`, with 107% (inactive) and 99.7% (inactive); and `O=C1C=C(Nc2ccccc2)c2ccccc2C1=O`, with 14.5% (inactive) and 93.2% (inactive).
On to `O=c1n(CC2CO2)c(=O)n(CC2CO2)c(=O)n1CC1CO1` (stereo not given), for which the growth is 19.2% (inactive).
`NC(Cc1ccccc1)C(=O)NC(Cc1ccccc1)C(=O)O` (stereo not drawn) (H-Phe-Phe-OH; configuration not given here): the growth was 104% (inactive).
In the case of `CC1CCC(C(C)C)C(NNC(N)=O)C1` (stereo not given), the growth was 104% (inactive).
In the case of `COc1ccc(C(=O)CC(c2ccccc2)C(C#N)c2ccccc2)cc1` (stereo not given), the growth is 92.8% (inactive).
For `CC(=O)OCC1OC(OC(C)=O)C(OC(C)=O)C(OC(C)=O)C1OC(C)=O` (stereo not given), the growth was 112% (inactive) and 104% (inactive).
`CC1=C/C(O)CC(=O)Cc2nc(co2)C(=O)N2CCC=C2C(=O)OC(C(C)C)C(C)/C=C\C(=O)NC/C=C\1` (stereo not given): the growth is 102% (inactive).
Turning to `N#CC(C#N)N=Nc1ccc(Cl)cc1`, the growth was 91% (inactive).
Regarding `COc1ccc2cc1Oc1ccc(cc1)C[C@H]1c3cc(c(OC)cc3CCN1C)Oc1c(OC)c(OC)cc3c1[C@H](C2)N(C)CC3`, the growth is 44.9% (inactive).
As for `CCCCOc1ccc(Nc2cc(Cl)ccc2C(=O)O)cn1`, the growth is 104% (inactive) and 99% (inactive).
On to `COc1ccc(N/C=C/C2=[N+](C)c3ccccc3C2(C)C)c(OC)c1`, for which the growth is 96.3% (inactive).
In the case of `ClCCOCCOc1ccc(C2CCCCC2)cc1`, the growth is 106% (inactive).
Then `O=C(O)CCCl`, with 106% (inactive).
Consider `COc1cc(C(O)C2C(=O)OCC2C2(c3ccc4c(c3)OCO4)SCCCS2)cc(OC)c1OC` (stereo not given), for which the growth was 107% (inactive).
Take `CC(C)NCC(O)c1ccc(O)c(O)c1` (stereo not given): the growth was 108% (inactive) and 101% (inactive) and 105% (inactive).
Turning to `Cn1cnc([N+](=O)[O-])c1Sc1ncn[nH]1`, the growth is 115% (inactive).
Regarding `O=C1OC(c2ccccc2)=N/C1=C\c1ccccc1`, the growth was 103% (inactive).
Consider `O=[N+]([O-])c1cccc(SSc2cccc([N+](=O)[O-])c2)c1`, for which the growth is 109% (inactive).
For the molecule `Nc1cc(N)c(N)cc1N`, the growth is 96.8% (inactive).
`CC(=O)NCC(=O)c1ccc([N+](=O)[O-])cc1`: the growth is 104% (inactive).
Then `CCOC(=O)c1c(C)cc(=O)oc1C`, with 110% (inactive); and `N#CC(C#N)N=Nc1cc(Cl)ccc1Cl`, with 102% (inactive).
Consider `NN1CCOC(c2ccccc2)C1` (stereo not given), for which the growth is 115% (inactive).
As for `Fc1ccc([I+]c2ccc(F)cc2)cc1`, the growth was 86.1% (inactive).
